ELG1 repair inh: qHTS screen for small molecules that inhibit ELG1-dependent DNA repair in human embryonic kidney (HEK293T) cells expressing luciferase-tagged ELG1; HEK293T ELG1-luciferase reporter, luminescence, 16 h; DNA damage induced by 5-fluorouridine; Potency, µM (top dose mostly 46.1 µM), most hits filed as inhibitors; actives 2.3% (n = 330,000); AID 504467, 2011; further: nearly all actives have a fitted effect of over 55% in size
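In this reporter screen, reduction of luminescence relative to DMSO vehicle indicated activity. Compounds and 5-fluorouridine were added together to 2,000 cells per well, incubated for 16 hr at 37 °C, then developed with ONE-Glo.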
FLuc counter: qHTS profiling assay for firefly luciferase inhibitor/activator using purifed enzyme and Km concentrations of substrates (counterscreen for miR-21 project). Luciferin 4-monooxygenase (Photinus pyralis), P08659. Potency, µM (top dose mostly 57.5 µM), usual class: inhibitors. purified FLuc, Km substrates, luminescence inhibition. actives 6.9% (n = 360,000); further: nearly all actives have a fitted effect of over 55% in size
Target sequence (P08659 whole entry, looked up): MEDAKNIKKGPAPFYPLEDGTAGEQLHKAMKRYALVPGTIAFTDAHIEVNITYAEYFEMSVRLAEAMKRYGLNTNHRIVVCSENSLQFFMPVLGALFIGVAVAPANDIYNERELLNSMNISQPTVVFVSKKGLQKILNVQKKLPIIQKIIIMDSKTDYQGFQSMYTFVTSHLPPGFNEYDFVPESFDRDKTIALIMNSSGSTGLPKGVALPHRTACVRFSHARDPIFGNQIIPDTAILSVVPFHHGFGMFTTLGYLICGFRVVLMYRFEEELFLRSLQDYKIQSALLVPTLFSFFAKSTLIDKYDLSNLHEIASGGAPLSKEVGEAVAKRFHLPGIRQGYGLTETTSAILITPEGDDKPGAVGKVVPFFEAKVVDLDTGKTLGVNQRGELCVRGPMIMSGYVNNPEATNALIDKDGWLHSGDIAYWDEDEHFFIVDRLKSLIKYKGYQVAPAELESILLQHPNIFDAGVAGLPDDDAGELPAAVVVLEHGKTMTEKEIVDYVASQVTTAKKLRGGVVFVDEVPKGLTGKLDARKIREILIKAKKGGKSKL
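Biochemical qHTS of compounds, final roughly 60 µM downward over six points, against 10 nM purified firefly luciferase using Km concentrations of substrates (10 uM D-luciferin, 10 uM ATP) in Tris acetate pH 7.5 buffer; luminescence output.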
Rab9 promoter act: qHTS Assay for Rab9 Promoter Activators; Huh7 Rab9 promoter-luciferase reporter, luminescence, 24 h; Potency, µM (titrated, usually from 9.22 µM), hits mostly activators; actives 2.8% (n = 320,000); AID 485297, 2010; further: nearly all actives have a fitted effect of over 60% in size
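Huh7 cells stably carrying a Rab9 promoter-luciferase reporter, 1500 cells per well in OP-MEM I with 10% FBS, treated with compound 24 hours at 37C. Luciferase activity read by luminescence after 10 minutes with Amplite reagent.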
ELG1 genotoxic: qHTS screen for small molecules that induce genotoxicity in human embryonic kidney (HEK293T) cells expressing luciferase-tagged ELG1. HEK293T ELG1-luciferase reporter, luminescence, 16 h. Potency, µM (highest dose often 46 µM), actives largely listed as activators. actives 1.3% (n = 330,000); further: nearly all actives have a fitted effect of over 60% in size
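Quantitative HTS format in 1536-well plates. HEK293T ELG1-luciferase reporter cells receive test compound and are incubated 16 hr at 37 °C, 5% CO2; ONE-Glo added, 30 min room temperature, then luminescence read.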
SMN2 splice up: qHTS Assay for Enhancers of SMN2 Splice Variant Expression | HEK293 SMN2-luciferase splicing reporter, luminescence, 30-36 h | Potency, µM (highest dose often 46.1 µM), hits mostly activators | actives 2.8% (n = 210,000) | AID 1458, 2008; further: nearly all actives have a fitted effect of over 55% in size
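qHTS luciferase splicing reporter: luminescence rises when SMN2 exon 7 is included in transfected HEK293 cells. Compound exposure lasted 30-36 h at 37C, with 4.5 mM final sodium butyrate as control, followed by a ONE-Glo read.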
NPC1 prom act: qHTS Assay for NPC1 Promoter Activators; Huh7 NPC1 promoter luciferase reporter, 24 h; Potency, µM (titrated, usually from 9.22 µM), actives largely listed as activators; actives 2.4% (n = 320,000); AID 485313, 2010; further: nearly all actives have a fitted effect of over 60% in size
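Quantitative HTS used a cell-based reporter: Huh7 cells stably bearing the NPC1 promoter upstream of luciferase were treated with compounds for 24 h, and promoter activation was read as luminescence.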
Large screens that a line does not name were inactive. In the library only some 9.3% were active in any assay of this set; here they are far more common. The call rests on the fitted dose curve; in most records, active means well fitted curve in the direction sought with a large enough effect; inconclusive means small, poorly fitted or top-dose-only effect, or another doubt; inactive means no such curve, though single readings can be large; an effect the other way counts as inactive or inconclusive.

CCOc1ccc(N/C=C/C(=O)c2ccccc2)c([N+](=O)[O-])c1	ELG1 repair inh inconclusive, FLuc counter 0.12µM, Rab9 promoter act 0.1µM, ELG1 genotoxic inconclusive, SMN2 splice up 0.56µM, NPC1 prom act 0.1µM
Cc1sc(NC(=O)c2ccco2)c(CN2CCN(c3ccccn3)CC2)c1C	ELG1 repair inh inconclusive, FLuc counter 6µM (no result: SMN2 splice up)
CC(C)(C)c1cc(NC(=O)c2cccc([N+](=O)[O-])c2)no1	ELG1 repair inh inconclusive, FLuc counter inconclusive, Rab9 promoter act 1.4µM, ELG1 genotoxic inconclusive, SMN2 splice up 2.8µM, NPC1 prom act 2.2µM
CC1=Nc2cc(C(=O)N3CCCC3)ccc2Sc2c(C)ccc(C)c21	ELG1 repair inh inconclusive (no result: SMN2 splice up)
COc1cc(C(=O)OCC(=O)Nc2ccc(SC(F)F)cc2)cc(OC)c1OC	ELG1 repair inh inconclusive
COc1ccc(OC)c(CCNC(=O)c2cnn(-c3ccc(C)cc3C)c2C2CCN(C(=O)OC(C)(C)C)CC2)c1	none (no result: ELG1 repair inh, Rab9 promoter act, ELG1 genotoxic, SMN2 splice up, NPC1 prom act)
COc1ccc(CCOC(=O)c2ccc(N)c([N+](=O)[O-])c2)cc1	none (no result: SMN2 splice up)
Cc1cccc(-c2nsc(SCC(=O)NCc3ccco3)n2)c1	ELG1 repair inh inconclusive, FLuc counter inconclusive
Cc1cc(Nc2ccc(Cl)cc2)nc(NCc2ccccc2)n1	none
CN(C)C(=O)/C(=C/c1ccc(-c2cccc([N+](=O)[O-])c2)o1)NC(=O)c1ccccc1	ELG1 repair inh inconclusive (no result: SMN2 splice up)
COc1ccc(C(=O)Nc2cc(C)on2)cc1	ELG1 repair inh inconclusive, FLuc counter 6.75µM, Rab9 promoter act 1.78µM, ELG1 genotoxic inconclusive, SMN2 splice up 12.6µM, NPC1 prom act 2µM
COc1cc(OC)cc(C(=O)Nc2cc(C)on2)c1	none (no result: SMN2 splice up)
COc1ccc(/C(N)=N/OC(=O)c2ccc(C)c([N+](=O)[O-])c2)cc1	ELG1 repair inh inconclusive, FLuc counter 19µM, ELG1 genotoxic inconclusive
COc1ccc(C(=O)N[C@H](C(=O)Nc2nc3c(s2)CCCC3)C(C)C)cc1	FLuc counter 15µM, SMN2 splice up inconclusive
COc1cc2c(C#N)c(N3CCc4ccccc4C3)nc(N)c2c(N)n1	ELG1 repair inh inconclusive, FLuc counter 21µM
Nc1nc(CSC(=S)N2CCOCC2)nc(Nc2ccccc2)n1	ELG1 repair inh inconclusive, FLuc counter 13.5µM, Rab9 promoter act 3.55µM, ELG1 genotoxic 20.6µM, SMN2 splice up 11.2µM, NPC1 prom act inconclusive
Cc1cc(C)cc(NC(=O)COC(=O)c2n[nH]c3ccccc23)c1	ELG1 repair inh inconclusive, FLuc counter inconclusive, Rab9 promoter act inconclusive, NPC1 prom act inconclusive
Oc1cccc(/C=N/Nc2nn3cnnc3c3ccccc23)c1	FLuc counter 8.5µM (no result: SMN2 splice up)
CNc1oc(Cc2cccc3ccccc23)nc1C#N	none
O=S(=O)(Nc1cccc(-c2ccc(N3CCCCC3)nn2)c1)c1ccc(Cl)s1	FLuc counter 1.2µM (no result: ELG1 repair inh, Rab9 promoter act, ELG1 genotoxic, SMN2 splice up, NPC1 prom act)
C/C(=N\NC(=O)c1ccc(Cl)cc1)c1cccc(NC(=O)C(C)C)c1	FLuc counter inconclusive
C/C(=N/NC(=O)c1ccc(C)s1)c1cccc(NC(=O)c2ccoc2C)c1	ELG1 repair inh inconclusive, FLuc counter 17µM (no result: SMN2 splice up)
CCOC(=O)c1cnc(-c2ccccc2)nc1N1CCOCC1	ELG1 repair inh inconclusive
Cc1cc(C(=O)COC(=O)c2n[nH]c(=O)c3ccccc23)c(C)n1C	ELG1 repair inh inconclusive, FLuc counter 1.7µM, ELG1 genotoxic inconclusive (no result: SMN2 splice up)
Cc1ccc(CNC(=O)c2cc(C)nn2-c2ccccc2)cc1	none (no result: SMN2 splice up)
COc1ccc(NC(=S)N2CCC(c3ccccc3)C2)cc1 (stereo not given)	ELG1 repair inh inconclusive, FLuc counter 6.7µM, Rab9 promoter act 2µM, ELG1 genotoxic 9.2µM, NPC1 prom act 2.5µM (no result: SMN2 splice up)

Screens deposited in PubChem by National Center for Advancing Translational Sciences (NCATS).
